{"source": "PubChem BioAssay (EPA / NIEHS)", "note": "Activity calls are given as the source filed them. How the source made its calls: active means hit-call score of the fitted dose curve at least 0.9, where 1 is the maximum; inactive means score below 0.9."}
{"read-out": "Lipase C (LIPC), LIPC (gene 3990)", "experiment": "LTEA_HepaRG_LIPC: Life Technologies and Expression Analysis (LTEA) Assay for Lipase C (LIPC) using HepaRG (AID 2283514)", "settings": "mRNA level, 48 h; actives raise or lower the signal", "procedure": "LTEA_HepaRG is a cell based, multiplexed-readout assay that uses HepaRG, a human liver cell line, with measurements taken at 48 hours after chemical dosing on a 96-well plate.LTEA_HepaRG_LIPC is one of 102 assay component(s) measured in the LTEA HepaRG cell culture assay. It is a marker of Steatosis.Data from the assay component LTEA_HepaRG_LIPC was analyzed into 1 endpoint. This assay endpoint, LTEA_HepaRG_LIPC, was analyzed with bidirectional fitting relative to DMSO as the negative control and baseline of activity. Using a type of inducible reporter, measures of mRNA induction for gain or loss-of-signal activity can be used to understand regulation of transcription factor activity. To generalize the intended target to other relatable targets, this assay endpoint is annotated to the esterase intended target family, where the subfamily is lipase.\nA total of 1060 chemcials from the ToxCast library were tested in eight-point concentration-response experiments. Cell culture and cytotoxicity assays were conducted at Thermo Fisher Scientific's Custom Services facility (Madison, WI). A single lot of human HepaRG cells (Thermo Fisher Scientific, Frederick, MD) was used for the cell culture experiments. 96-well format collagen type I coated plates of human HepaRG cells were prepared using established methods. Briefly, cryopreserved HepaRG cells were thawed, plated at a density of approximately 100,000 cells/well in HepaRG Thaw, Plate, and General Purpose media (HPRG770, Thermo Fisher Scientific), and incubated for 48 hours. 0.5% DMSO was selected as vehicle control to balance the requisite need of DMSO in HepaRG cultures to maintain differentiation (for example, baseline metabolism, proportions of hepatocytes vs. cholangiocytes), while enabling further hepatic receptor pathway activation (for example, PXR and CAR) in response to chemical exposure. 48 hours after plating, the culture medium was replaced with HepaRG Serum-Free Incudtion Media. Cells were exposed to each test chemical in duplicate and maintained in CO2 incubators for another 48 hours. Chemical plates were thawed to room temperature and 200x concentrations of treatment groups were prepared. 8-point conentration-reponse curves were made with the highest exposure at 100 uM, followed by half-log dilutions, all in 0.5% DMSO. Each test plate contained variouse controls, induction positive controls (1mM phenobarbital), cytotoxicity positive controls ([…] aflatoxin B1), vehicle controls (0.5% DMSO), and total lysis controls (0.5% DMSO). Cell morphology images were taken using an Essen IncuCyte FLR automated microscope, with six 96-well plates imaged in about 24 minutes. Images were captured and exported and JPEG files. Spent culture media was transfered to black-well plates for the LDH assay, and remaining media was sorted at -80 C for later use. Cells were treated with RLT buffer and frozen until shipped for gene expression analysis. Total RNA was isolated from the cell suspension in 75 uL of Buffer RLT (Qiagen, Germantown, MD 20874) by Quintiles/Expression Analysis (Durham, NC) using a custom isolation procedure. Total RNA from each plate well was transferred to a preamplification plate. Fluidigm's 96.96 Dynamic ArrayTM (Fluidigm, Amsterdam, the Netherlands) technology was used for gene expression analyses by quantitative reverse transcription polymerase chain reaction (qRT-PCR, performed by Quintiles/Expression Analysis, Durham, NC)89. Standard TaqManTM Assays (Applied Biosystems/ThermoFisher Scientific, Foster City, CA) were used to assess the expression of 93 genes selected based on their selectivity and sensitivity to important hepatic receptors known to be modulated by environmental chemicals; importance in human hepatocyte functionality; and hepatotoxicity. […]"}
{"smiles": "O=C1O[C@H]([C@@H](O)CO)C(O)=C1O", "outcome": "inactive"}
{"smiles": "Cc1oc2c(NC(=O)c3c(Cl)cccc3Cl)cccc2c1C(C)(C)O", "AC50": "37.6 µM (active)"}
{"smiles": "CCCCCCCCN(C)CCCCCCCC", "outcome": "inactive"}
{"smiles": "CCCCCCCCOc1ccc(C(=O)c2ccccc2)c(O)c1", "outcome": "inactive"}
{"smiles": "Oc1ccc2ccccc2c1", "outcome": "inactive"}
{"smiles": "NCc1cccc(C2CCN(C(=O)c3ccc(C#Cc4ccccc4F)o3)CC2)c1", "AC50": "76.6 µM (active)"}
{"smiles": "COc1cc(C(=O)NC2CCN(C)CC2)ccc1Nc1ncc2c(n1)N(C1CCCC1)CC(F)(F)C(=O)N2C", "AC50": "4.65 µM (active)"}
{"smiles": "OCCO", "outcome": "inactive"}
{"smiles": "Cc1ccc2oc(CN(Cc3ccccc3)C(=O)Nc3c(F)cc(F)cc3F)c(-c3ccc(Cl)cc3)c2c1", "AC50": "44.2 µM (active)"}
{"smiles": "CC(C)(c1cc(Br)c(O)c(Br)c1)c1cc(Br)c(O)c(Br)c1", "outcome": "inactive"}
{"smiles": "CC(C)(C)c1csc(-c2cc3cc(OCc4ccccc4CC(=O)O)ccc3o2)n1", "AC50": "25.1 µM (active)"}
{"smiles": "CCCCCCCCOC(=O)c1cc(O)c(O)c(O)c1", "outcome": "inactive"}
{"smiles": "CCCCCCCCCCCO", "outcome": "inactive"}
{"smiles": "NC(=O)c1nc(-c2cccc(-c3cc(F)ccc3OCC(F)(F)C(F)(F)F)c2)n[nH]1", "outcome": "inactive"}
{"smiles": "O=C1c2ccccc2C(=O)N1CCc1noc(-c2ccc(CN3CCCCCC3)s2)n1", "outcome": "inactive"}
{"smiles": "O=C(Nc1ccc(Cl)cc1)Nc1ccc(Cl)c(Cl)c1", "AC50": "15.1 µM (active)"}
{"smiles": "CN1C(=O)N(c2ccccc2Br)Cc2cnc(Nc3ccc4c(c3)OCC(CO)O4)nc21", "note": "(stereo not given)", "AC50": "71.8 µM (active)"}
{"smiles": "OC12N=C(c3ccccc3)SC1Cc1cc(Cl)ccc12", "note": "(stereo not given)", "AC50": "17 µM (active)"}
{"smiles": "O=C(O)Cn1c(=O)n(Cc2ccc(Br)cc2F)c(=O)c2ccc(Cl)cc21", "outcome": "inactive"}
{"smiles": "CCCCOC(=O)c1ccc(O)cc1", "outcome": "inactive"}
{"smiles": "CCN(CC)C(=O)c1cc(S(=O)(=O)Cc2ccccc2)c(N2CCC(c3ccccc3)CC2)cc1N(CC)CCN(C)C", "outcome": "inactive"}
{"smiles": "CCCCOC(=O)CC(CC(=O)OCCCC)(OC(C)=O)C(=O)OCCCC", "outcome": "inactive"}
{"smiles": "CC/C(=C(/CC)c1ccc(O)cc1)c1ccc(O)cc1", "outcome": "inactive"}
{"smiles": "C[C@]12CC[C@@H]3c4ccc(O)cc4CC[C@H]3[C@@H]1CC[C@H]2O", "AC50": "81.9 µM (active)"}
{"smiles": "CC1=CC(=O)/C(=C(/C)O)C(=O)O1", "outcome": "inactive"}
{"smiles": "CCCCCCCCCC(=O)O", "outcome": "inactive"}
{"smiles": "O=C(O)c1ccccc1-n1cc(C(=O)O)c(=O)c2cc(Nc3c(F)cc(F)cc3Cl)c(Cl)cc21", "outcome": "inactive"}
{"smiles": "Cc1occc1C(=O)Nc1ccc(C(=O)N2CCC(F)(F)/C(=C\\C(=O)N3CCC(N4CCCCC4)CC3)c3ccccc32)cc1", "AC50": "45.4 µM (active)"}
{"smiles": "CCCCCCCCCCCC[N+](C)(C)C", "AC50": "89.2 µM (active)"}
{"smiles": "O=CCCCC=O", "outcome": "inactive"}
{"smiles": "O=c1[nH]sc2ccccc12", "outcome": "inactive"}
{"smiles": "Cc1cn([C@H]2C[C@H](N=[N+]=[N-])[C@@H](CO)O2)c(=O)[nH]c1=O", "outcome": "inactive"}
{"smiles": "CCCCCCCCCCCCO", "outcome": "inactive"}
{"smiles": "c1ccc2ccccc2c1", "outcome": "inactive"}
{"smiles": "CCN(Cc1cccnc1)C(=O)c1cccc(Cl)c1[C@]1(C)C(=O)N(Cc2ccc(OC)cc2OC)c2ccc(Cl)cc21", "AC50": "19.9 µM (active)"}
{"smiles": "COc1cccc([C@H](O)C2CCN(CCc3ccc(F)cc3)CC2)c1OC", "outcome": "inactive"}
{"smiles": "CCCCCc1ccc(N)cc1", "outcome": "inactive"}
{"smiles": "O=c1ccc2ccccc2o1", "outcome": "inactive"}
{"smiles": "COc1ccc2cc(S(=O)(=O)N[C@H](CC(=O)N[C@H](Cc3ccc(CN4[C@H](C)CCC[C@@H]4C)cc3)C(=O)N(C)C(C)C)c3ccc4c(c3)OCO4)ccc2c1", "outcome": "inactive"}
{"smiles": "CC[C@@H]1C[C@H](N(Cc2cc(C(F)(F)F)cc(C(F)(F)F)c2)C(C)=O)c2cc(C(F)(F)F)ccc2N1C(=O)OC(C)C", "outcome": "inactive"}
